From PubChem BioAssay (NCATS)
Inconclusive results are not listed. Activity calls are given as the source filed them. Calls come from the whole dose curve; as a rule, active = well fitted curve in the direction sought with a large enough effect; inconclusive = small, poorly fitted or top-dose-only effect, or another doubt; inactive = no such curve, though single readings can be large; an effect the other way counts as inactive or inconclusive.

Experiments:
[1] = MultiTox-Fluor Cytotoxicity Assay - LYMP1-002 - Dead Cells (AID 960); conditions: LYMP1-002 lymphoblastoid cells, dead-cell protease fluorescence; series mostly up to 46.1 µM;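 note: cells exposed to compound for 16 h at 37 °C; nearly all actives have a fitted effect of over 60% in size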
Procedure, shortened: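 Acute cytotoxicity in a human lymphoblastoid line is scored as rising dead-cell protease signal after 16 hr exposure at 37 C, measured fluorometrically (485/520).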

[2] = MultiTox-Fluor Cytotoxicity Assay - LYMP1-003 - Dead Cells (AID 961); conditions: LYMP1-003 lymphoblastoid cells, dead-cell protease fluorescence; series mostly up to 92.2 µM;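 note: cells exposed to compound for 16 h at 37 °C; nearly all actives have a fitted effect of over 70% in size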
Procedure, shortened: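 Acute toxicity is scored as increased dead-cell protease activity in human lymphoblastoid LYMP1-003 cells after 16 h compound exposure in complete culture medium. Activity is normalized to DMSO basal and 15 uM tetraoctylammonium bromide as full response.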

[3] = MultiTox-Fluor Cytotoxicity Assay - LYMP1-003 - Live Cells (AID 962); conditions: LYMP1-003 lymphoblastoid cells, MultiTox-Fluor live-cell protease fluorescence; series mostly up to 92.2 µM;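 note: cells exposed to compound for 16 hours at 37 °C; cytotoxic hits lower the live-cell protease signal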
Procedure, shortened: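 Cells plated at 2500 per well and incubated 5 hr; compounds added and incubated 16 hr at 37 C; MultiTox-Fluor reagent added for 60 min at room temperature; fluorescence of liberated AFC measured at 405/510 nm.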

[4] = Cell Viability - LYMP1-003 - Assay at 24 hr (AID 963); conditions: LYMP1-003 lymphoblastoid cell viability; series mostly up to 92.2 µM
Procedure, shortened: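 Acute toxicity in LYMP1-003 lymphoblastoid cells: 24 hr compound treatment at 37 C, ATP measured with CellTiter-Glo after 30 min at room temperature. AC50 derived by fitting the Hill equation to qHTS titrations.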

[5] = Cell Viability - LYMP1-003 - Assay at 40 hr (AID 964); conditions: LYMP1-003 lymphoblastoid viability; series mostly up to 92.2 µM; note: nearly all actives have a fitted effect of over 60% in size
Procedure, shortened: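 This qHTS cytotoxicity screen treats human lymphoblastoid cells (LYMP1-003) with compounds for 40 hr and quantifies cellular ATP via luciferase luminescence.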

[6] = Cell Viability - LYMP2-003 (AID 965); conditions: LYMP2-003 lymphoblastoid cell viability; series mostly up to 92.2 µM;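 note: cells exposed to compounds for 24 h before reading; nearly all actives have a fitted effect of over 50% in size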
Procedure, shortened: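 Acute cytotoxicity is scored as a concentration-dependent drop in intracellular ATP, measured by luciferase luminescence in human lymphoblastoid cells treated for 24 hours at 37 C. AC50 values derive from Hill-equation modelling.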

[7] = Cell Viability - LYMP2-004 (AID 966); conditions: LYMP2-004 lymphoblastoid cell viability, qHTS; series mostly up to 92.2 µM; note: nearly all actives have a fitted effect of over 65% in size
Procedure, shortened: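 Acute toxicity is scored as a concentration-dependent drop in intracellular ATP, quantified by luciferase luminescence, in human lymphoblastoid cells exposed to compound for 24 hr. AC50 derives from Hill-equation modelling.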

[8] = Cell Viability - LYMP2-005 (AID 967); conditions: LYMP2-005 lymphoblastoid cell viability; series mostly up to 92.2 µM
Procedure, shortened: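 qHTS viability screen in LYMP2-005 cells: 24 h at 37 C with compound, ATP luminescence via CellTiter-Glo, AC50 from Hill curves.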

[9] = Cell Viability - LYMP2-009 (AID 968); conditions: LYMP2-009 lymphoblastoid cell viability; series mostly up to 92.2 µM; note: nearly all actives have a fitted effect of over 55% in size
[10] = Cell Viability - LYMP2-011 (AID 969); conditions: LYMP2-011 lymphoblastoid cells viability; series mostly up to 92.2 µM; note: nearly all actives have a fitted effect of over 60% in size
Procedure, shortened: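 Acute toxicity is scored as a concentration-dependent drop in intracellular ATP of a human lymphoblastoid line after 24 hr treatment. Values are AC50s modeled with the Hill equation.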

[11] = Cell Viability - LYMP2-013 (AID 970); conditions: LYMP2-013 lymphoblastoid cells viability; series mostly up to 92.2 µM; note: nearly all actives have a fitted effect of over 55% in size
Procedure, shortened: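 Acute toxicity was measured in human lymphoblastoid cells (2500/well) exposed to compound titrations for 24 hr, with ATP luminescence (CellTiter-Glo) as read-out and AC50 fitted by Hill equation.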

[12] = Cell Viability - LYMP2-015 (AID 971); conditions: LYMP2-015 lymphoblastoid cell viability; series mostly up to 92.2 µM; note: nearly all actives have a fitted effect of over 55% in size
Procedure, shortened: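 Acute toxicity was scored as a concentration-dependent drop in intracellular ATP in lymphoblastoid cells after 24 hr compound exposure in complete medium. Detection used CellTiter-Glo luciferase luminescence.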

[13] = Cell Viability - LYMP2-017 (AID 972); conditions: LYMP2-017 lymphoblastoid cell viability; series mostly up to 92.2 µM;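 note: cells exposed to compound for 24 hours at 37 °C; nearly all actives have a fitted effect of over 55% in size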
Procedure, shortened: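 Steps: plate 2500 lymphoblastoid cells per well; incubate 5 hr at 37 C; add compound across a concentration series and incubate 24 hr at 37 C; add CellTiter-Glo and read luminescence after 30 min at room temperature; fit Hill curves for AC50.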

[14] = Cell Viability - LYMP2-019 (AID 973); conditions: LYMP2-019 lymphoblastoid cell line viability; series mostly up to 92.2 µM; note: nearly all actives have a fitted effect of over 55% in size
Procedure, shortened: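 Cells plated at 2500/well and allowed 5 hr at 37 C before compound addition. After 24 hr incubation, CellTiter-Glo reagent was added, plates sat 30 min at room temperature, and luminescence was recorded.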

[15] = Cell Viability - LYMP2-021 (AID 974); conditions: LYMP2-021 lymphoblastoid cells viability; series mostly up to 92.2 µM
Procedure, shortened: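 Concentration-response cytotoxicity in a human lymphoblastoid line: 24 hr treatment at 37 C in complete culture medium, tetraoctylammonium bromide as positive control, luminescent ATP quantitation as viability measure.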

[16] = Cell Viability - LYMP2-023 (AID 975); conditions: LYMP2-023 lymphoblastoid cell viability; series mostly up to 92.2 µM
Procedure, shortened: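 Concentration-dependent drop in intracellular ATP measures acute cytotoxicity in a human lymphoblastoid line treated for 24 hours in complete culture medium. AC50 values are taken from Hill-equation fits of qHTS data.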

[17] = Cell Viability - LYMP2-025 (AID 976); conditions: LYMP2-025 lymphoblastoid cell viability; series mostly up to 92.2 µM
Procedure, shortened: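 In qHTS format, LYMP2-025 lymphoblastoid cells in complete culture medium received compound for 24 hr; ATP-based CellTiter-Glo signal gave viability, with AC50 derived by Hill equation.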

[18] = Cell Viability - LYMP2-002 (AID 977); conditions: LYMP2-002 lymphoblastoid cell viability, qHTS; series mostly up to 92.2 µM;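 note: compound exposure lasted 24 h at 37 °C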
Procedure, shortened: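 Cytotoxicity is scored as concentration-dependent loss of cellular ATP in a human lymphoblastoid line after 24 hr compound treatment at 37 C. AC50 is obtained by modelling concentration-response data with the Hill equation.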

[19] = Cell Viability - LYMP2-006 (AID 978); conditions: LYMP2-006 lymphoblastoid cell viability, qHTS; series mostly up to 92.2 µM; note: nearly all actives have a fitted effect of over 60% in size
Procedure, shortened: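 Concentration-dependent loss of intracellular ATP in a human lymphoblastoid line after 24 hr treatment at 37 C was measured by CellTiter-Glo luminescence, with AC50 values obtained from standard Hill-equation modelling.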

[20] = Cell Viability - LYMP2-007 (AID 979); conditions: LYMP2-007 lymphoblastoid cell viability; series mostly up to 92.2 µM
Procedure, shortened: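 Acute toxicity is scored as a concentration-dependent fall in intracellular ATP in human lymphoblastoid cells treated 24 hr at 37 C, measured by luciferase luminescence; Hill-equation modelling yields AC50.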

Measured: outcome

COc1ccc(CCC(=O)c2c(O)cc(O[C@@H]3O[C@H](CO)[C@@H](O)[C@H](O)[C@H]3O[C@@H]3O[C@@H](C)[C@H](O)[C@@H](O)[C@H]3O)cc2O)cc1O
inactive: [1] | [2] | [3] | [4] | [5] | [6] | [7] | [8] | [9] | [10] | [11] | [12] | [13] | [14] | [15] | [16] | [17] | [18] | [19] | [20]

C=C1C[C@]23C[C@@]1(O)CC[C@H]2[C@@]12C=C[C@H](O)[C@@](C)(C(=O)O1)[C@H]2[C@@H]3C(=O)O
inactive: [1] | [2] | [3] | [4] | [5] | [6] | [7] | [9] | [10] | [11] | [12] | [13] | [14] | [15] | [16] | [18] | [19] | [20]
